Assay outcomes (PubChem BioAssay)
MITF primary = MITF inhibitors, primary screen, biochemical, AlphaScreen, human. inhibition, % at 2.6 µM. 650,000 compounds, 0.91% hits. AlphaScreen MITF homodimerization, bead proximity signal. Microphthalmia-associated transcription factor (Homo sapiens), O75030; in the data active = inhibition above about 50%
Target sequence (O75030 whole entry, looked up): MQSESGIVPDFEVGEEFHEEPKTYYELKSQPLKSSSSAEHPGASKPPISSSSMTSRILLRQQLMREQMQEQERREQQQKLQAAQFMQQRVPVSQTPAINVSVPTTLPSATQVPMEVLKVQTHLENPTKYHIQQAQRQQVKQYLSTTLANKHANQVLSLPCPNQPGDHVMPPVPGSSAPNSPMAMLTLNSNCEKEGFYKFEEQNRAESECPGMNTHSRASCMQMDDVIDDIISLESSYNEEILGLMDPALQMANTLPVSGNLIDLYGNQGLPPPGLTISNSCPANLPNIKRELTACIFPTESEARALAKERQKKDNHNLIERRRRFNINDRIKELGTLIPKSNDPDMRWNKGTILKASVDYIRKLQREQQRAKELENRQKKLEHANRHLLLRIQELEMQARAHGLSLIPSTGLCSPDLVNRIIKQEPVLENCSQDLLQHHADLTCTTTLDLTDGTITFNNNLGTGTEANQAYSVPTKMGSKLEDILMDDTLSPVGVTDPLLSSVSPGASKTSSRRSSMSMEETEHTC
GPR151 ag = activators of human GPR151, primary screen, cell-based, PathHunter beta-arrestin, luminescence; 650,000 compounds, 1% hits; G-protein coupled receptor 151 (Homo sapiens), Q8TDV0; PathHunter beta-arrestin GPR151 cells; activation, % at 11.2 µM; in the data active = activation above about 4.9%
TEAD-YAP block = TEAD-YAP interaction inhibition, primary screen, TEAD-YAP interaction inhibitor project, luminescence, HEK-TIYL cells; inhibition, % at 9.12 µM; 640,000 compounds, 1.4% hits; TEAD-Gal4/YAP UAS-luciferase luminescence; in the data active = inhibition above about 32%
FBW7 activator = FBW7 E3 ligase activators, primary screen, biochemical, AlphaScreen, human | normalized activity (activation), % at 26.1 µM | AlphaScreen FBW7–phospho-cyclin E peptide binding, activator screen | 650,000 compounds, 0.13% hits | F-box/WD repeat-containing protein 7 (Homo sapiens), Q969H0 | AID 1259310, 2017; in the data active = normalized activity above about 1.9%;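 also: purified mutant Fbw7 with reduced substrate affinity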
GPR151 conf act = GPR151 activators, triplicate retest, confirmation, cell-based, PathHunter beta-arrestin, luminescence; shares compounds with GPR151 ag; GPR151 PathHunter beta-arrestin cells, 90 min; % of EA-reagent control over plate median; activation, % at 11.2 µM; 6,700 tested, under 10 active; AID 1508609, 2020;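 active = mean percent activation across replicates above the confirmation screen cutoff of 4.91%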
GPR119 counter = GPR119 activators in beta-arrestin cells, counter-screen for GPR151 activator project, cell-based, PathHunter beta-arrestin, luminescence, triplicate. AID 1508611, 2020. 90 min; 0 = compound-well median, 100 = enzyme-acceptor control. 6,700 compounds, 0.3% hits. activation, % at 11.2 µM. shares compounds with GPR151 ag;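 active = mean percent activation in the counterscreen above 29.09%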;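 also: counterscreen on off-target GPR119 to flag nonselective hits from the GPR151 activator screen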
Each line names hits and unclear results; the compound was inactive in the other large screens (follow-up assays come after a bar, where shown). An excerpt weighted towards active compounds, which were near 3.5% of everything screened.

CN1C(=O)CCC12CCN(Cc1c[nH]c3ccccc13)CC2	GPR151 ag 8.1 | GPR151 conf act inactive | GPR119 counter inactive
COc1ccc(-n2nc3c(c2NC(=O)CCC2CCCC2)CS(=O)(=O)C3)cc1	GPR151 ag 16.7 | GPR151 conf act inactive | GPR119 counter inactive
CCCCCn1c(SCc2ccncc2)nc2cc(C(=O)NCc3cccc(Cl)c3)ccc2c1=O	GPR151 ag 5.1 | GPR151 conf act inactive | GPR119 counter inactive
Cc1nc(C)n(-c2ccc(Nc3ncc(F)c(-c4cc(F)cc(N5CCOCC5)c4)n3)cc2)n1	none
O=C(c1nc2ccc(Cl)cn2c1CNCC1COCCO1)N1CCc2ccccc2C1 (stereo not drawn)	GPR151 ag 9.8 | GPR151 conf act inactive | GPR119 counter inactive
Cc1ccc(C(=O)NCc2c(C)ncc3c2CCN(C(=O)C#Cc2ccccc2)C3)s1	none
NC(=O)c1ccccc1N=Cc1ccc(Br)s1	none
O=C(COc1ccc(Cl)cc1)Nc1ccc(Cl)cn1	none
Cc1cccc(N2CCN(C(=O)c3ccc(N4CC5CC(C4)c4cccc(=O)n4C5)c(NC(=O)c4ccc(F)cc4)c3)CC2C)c1 (stereo not drawn)	none
Cc1ccc(CNC(=O)CCCn2c(=O)c3ccccc3n(CC(N)=O)c2=O)cc1	GPR151 ag 5.2 | GPR151 conf act inactive | GPR119 counter inactive
O=C1CC(N2CCCC2)C(=O)N1c1ccc(I)cc1 (stereo not drawn)	none
Cn1c(SCC(=O)N(Cc2ccccc2)C(C)(C)C)nnc1-c1ccncc1	none
OCC1CCN(C2CCCN(Cc3ccc4nonc4c3)C2)CC1 (stereo not drawn)	GPR151 ag 5.9 | GPR151 conf act inactive | GPR119 counter inactive
CN1CCN(Cc2cn[nH]c2-c2ccc(Cl)cc2)CC1	none
O=C(NCCN1CCOCC1)c1cccc(-c2ccc(N3CCOCC3)nc2)n1	none
Cc1cc(C)n(CC(O)CN(c2cccc([N+](=O)[O-])c2)S(=O)(=O)c2ccccc2)n1 (stereo not drawn)	none
Cc1cccc(CNC(=O)CN(C)c2nnc(N3CCCC3=O)s2)c1	none
CC1CC(C)CN(C(=O)CN2C(=O)NC(Cc3ccccc3)(Cc3ccccc3)C2=O)C1 (stereo not drawn)	GPR151 ag 5.0 | GPR151 conf act inactive | GPR119 counter inactive
O=C(CSc1ccc(F)cc1)Nc1cc(Cl)ccc1O	GPR151 ag 6.4 | GPR151 conf act inactive | GPR119 counter inactive
O=C(c1cccnc1)N1C2C=CC(C2)C1(C(F)(F)F)C(F)(F)F (stereo not drawn)	none
CC(=O)NCC(=O)NCC1Cc2cc(-c3cnccn3)cc(Cl)c2O1 (stereo not drawn)	GPR151 ag 4.9 | GPR151 conf act inactive | GPR119 counter inactive
CC(C)C(=O)OCCN1C(=O)c2cccc3c(N4CCCCC4)ccc(c23)C1=O	none
O=C(O)c1cccc([N+](=O)[O-])c1C(=O)Nc1cccc(Cl)c1Cl	GPR151 ag 7.6 | GPR151 conf act inactive | GPR119 counter inactive
NC(=O)c1ccccc1NC(=O)/C=C/c1ccccc1	GPR151 ag 7.7 | GPR151 conf act inactive | GPR119 counter inactive
COc1ccc(C(=O)Nc2nnc(C(C)(C)C)s2)cc1[N+](=O)[O-]	GPR151 ag 7.3 | GPR151 conf act inactive | GPR119 counter inactive
Cc1cc(C(=O)N2CCC(Oc3ccc(C(=O)NCCc4ccccc4)cc3)CC2)no1	none
NS(=O)(=O)c1ccc(NC(=S)NCCN2CCCCC2)cc1	GPR151 ag 6.3 | GPR151 conf act inactive | GPR119 counter inactive
CCc1ccc(N2N=C(C)/C(=C/c3ccc(N4CCOCC4)cc3)C2=O)cc1	none
O=C(NCc1ccccc1)c1noc2c1COc1ccccc1-2	none
CN(C)c1ccc(/C=C(/C#N)c2ccc(C#N)cc2)cc1	none
O=C(Nc1nccs1)C1CCC(CNc2c(N3CCOCC3)c(=O)c2=O)CC1 (stereo not drawn)	none
O=C1OC(c2ccc(Cl)cc2Cl)=N/C1=C\c1cccc(Cl)c1Cl	GPR151 ag 8.0 | GPR151 conf act inactive | GPR119 counter inactive
O=C(OCN1C(=O)c2ccccc2C1=O)C1CCCCC1	GPR151 ag 6.1 | GPR151 conf act inactive | GPR119 counter inactive
O=C(Nc1cccc(-c2ccn[nH]2)c1)C1CCN(Cc2cccc3c2OCO3)CC1	none
Cc1c(C(=O)N2CCCCC2CCO)sc2ncnc(NCCCN3CCCC3=O)c12 (stereo not drawn)	none
CN(C(=O)CN1C(=O)COc2c1cc(Cl)c1cccnc21)C1CCCCC1	none
COc1ccc(C2CC(c3c(-c4ccccc4)c4cc(Br)ccc4[nH]c3=O)=NO2)cc1 (stereo not drawn)	GPR151 ag 8.4 | GPR151 conf act inactive | GPR119 counter inactive
Cc1cc(C)c(NC(=O)CSc2cccc3ccc(C)nc23)c(C)c1	none
COc1ccc(CCNC(=O)CCCn2c(SCc3ccccc3Cl)nc3cc4c(cc3c2=O)OCO4)cc1OC	none
O=C(NC1CCCCC1)c1cc2c(s1)-c1ccccc1S(=O)(=O)C2	none
Cc1ccc(C2=N/C(=C/c3cc(Br)cs3)C(=O)O2)cc1[N+](=O)[O-]	GPR151 ag 5.1 | GPR151 conf act inactive | GPR119 counter inactive
O=c1c2c3c(sc2ncn1/N=C/c1ccc(O)c(O)c1O)CCCC3	MITF primary 58.2, GPR151 ag 5.4 | GPR151 conf act inactive | GPR119 counter inactive
Cc1cccc(C)c1NC(=O)CSc1nc2ccccc2o1	GPR151 ag 7.6 | GPR151 conf act inactive | GPR119 counter inactive
Cc1ccc(C2=CC(c3ccccc3)n3nnnc3N2)cc1 (stereo not drawn)	GPR151 ag 7.3 | GPR151 conf act inactive | GPR119 counter inactive
CCN(C(=O)CCS(=O)(=O)c1ccc2c(c1)n(C)c(=O)c(=O)n2C)c1ccccc1	none
CCCOc1ccc(C(N)=O)cc1OC	GPR151 ag 5.6 | GPR151 conf act inactive | GPR119 counter inactive
c1ccc(Cn2cc(-c3ncoc3-c3ccnc(Nc4ccc(N5CCOCC5)cc4)c3)cn2)cc1	GPR151 ag 6.0, TEAD-YAP block 45 | GPR151 conf act inactive | GPR119 counter inactive
Nc1ccc(-c2nc3cc(N)ccc3o2)c(O)c1	none
CCCCOC(=O)c1ccc(NC(=O)COc2ccc(Cl)cc2Cl)cc1	none
O=C1CC(c2nnc(Cc3ccccc3Cl)o2)CN1c1ccccc1 (stereo not drawn)	GPR151 ag 5.5 | GPR151 conf act inactive | GPR119 counter inactive
COc1cccc(-c2cc(CC(=O)NCCC3=CCCCC3)no2)c1	GPR151 ag 6.1 | GPR151 conf act inactive | GPR119 counter inactive
